Source: PubChem BioAssay (National Center for Advancing Translational Sciences (NCATS))
Shown are actives, neighbours in structure and some others; about 4.1% of the full set was active somewhere.
Sm TGR inh – qHTS Assay for the Inhibitors of Schistosoma Mansoni Peroxiredoxins. AID 485364, 2010. purified TGR, DTNB reduction, TNB absorbance 405 nm. Potency, µM (highest dose often 114 µM), for inactives: top-dose activity change, negative = inhibition, actives largely listed as inhibitors. 360,000 compounds, 3% hits. Schistosoma mansoni thioredoxin glutathione reductase (TGR), Q962Y6; note: nearly all actives have a fitted effect of over 60% in size
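TGR 20 nM + NADPH 100 uM (dispensed conc.), cpd preinc 15 min RT; start with NADPH (500 uM addition) then DTNB (15 mM addition). Kinetic TNB absorbance, 405 nm filter. Four-parameter Hill fit across titration.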
FMDV inh – High Throughput Screening for Foot and Mouth Disease Virus Antivirals; Potency, µM (titrated, usually from 57.9 µM), inactives show at the highest dose activity change, negative = inhibition, actives largely listed as inhibitors; AID 1159524, 2015; FMDV antiviral cell-based qHTS; 410,000 compounds, 1.2% hits; calls by dose curve; tested in HEK293T cells; note: read-out not given here; nearly all actives have a fitted effect of over 45% in size
AMA1-RON2 inh – qHTS for Inhibitors of AMA1-RON; Towards Development of Antimalarial Drug Lead: Primary Screen; AID 720542, 2013; AlphaScreen AMA1-biotinylated RON2 peptide binding; Plasmodium falciparum AMA1 (3D7) - RON2 peptide interaction; Potency, µM (doses to about 58.2 µM), for the others: at the top dose activity change, negative = inhibition, actives largely listed as inhibitors; 360,000 compounds, 0.2% hits;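 note: 0% = vehicle wells and -100% = peptide control; nearly all actives have a fitted effect of over 45% in size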
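AMA1 (3D7) with his tag at 25 nM final met compounds first, then biotinylated RON2 peptide at 25 nM; detection used donor plus acceptor beads, 10 µg/mL apiece, read by AlphaScreen after 30 min at room temperature.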
AmpC inh no detg – qHTS Inhibitors of AmpC Beta-Lactamase (assay without detergent); P00811; AmpC nitrocefin hydrolysis, absorbance 480 nm, 0.0001% Triton; Potency, µM (series often up to 57.1 µM), for inactives: at the highest dose activity change, negative = inhibition, most hits filed as inhibitors; 330,000 compounds, 0.52% hits;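 note: plate controls were no compound for no effect and no enzyme for full effect; nearly all actives have a fitted effect of over 20% in size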
Target sequence (P00811 whole entry, looked up): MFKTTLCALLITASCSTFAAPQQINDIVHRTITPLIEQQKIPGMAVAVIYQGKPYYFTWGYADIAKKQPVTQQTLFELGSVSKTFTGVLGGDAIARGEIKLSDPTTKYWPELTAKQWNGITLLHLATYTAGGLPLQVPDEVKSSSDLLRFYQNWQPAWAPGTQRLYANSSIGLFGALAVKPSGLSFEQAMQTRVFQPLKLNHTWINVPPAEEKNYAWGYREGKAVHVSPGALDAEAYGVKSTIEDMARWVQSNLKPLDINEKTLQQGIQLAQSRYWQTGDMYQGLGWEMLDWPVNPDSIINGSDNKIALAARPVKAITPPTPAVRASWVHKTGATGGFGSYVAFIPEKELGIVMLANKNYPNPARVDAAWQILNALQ
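20 mM phosphate pH 7.0 + 0.01% (detergent screen) or 0.0001% Triton X-100; 5.3 nM AmpC reagent; cpd preinc 15 min RT; nitrocefin (800 uM stock) to start; A480 q20 s × 4 min; Activity was normalised to no-enzyme and no-compound control wells.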
AmpC inh detg – qHTS Inhibitors of AmpC Beta-Lactamase (assay with detergent); P00811; AmpC hydrolysis of nitrocefin, absorbance 480 nm, 0.01% Triton; 370,000 compounds, 0.041% hits; Potency, µM (highest dose often 114 µM), inactives show at the top dose activity change, negative = inhibition, actives largely listed as inhibitors; AID 485294, 2010;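 note: 0% = no-compound wells and -100% = no-enzyme wells; nearly all actives have a fitted effect of over 25% in size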
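AmpC (5.3 nM in the dispensed reagent) in 20 mM phosphate pH 7.0 with 0.01% (detergent screen) or 0.0001% Triton X-100 was preincubated with compounds for 15 min at room temperature. Nitrocefin was then added from an 800 uM solution, and hydrolysis was followed at 480 nm.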
* = called active by the depositor; u = inconclusive; x = no result given. Unless noted, calls come from the whole dose curve; as a rule, active = well fitted curve in the direction sought with a large enough effect; inconclusive = small, poorly fitted or top-dose-only effect, or another doubt; inactive = no such curve, though single readings can be large; an effect the other way counts as inactive or inconclusive. Unless noted, % is set by controls: 0 for no effect and ±100 for the full control effect; potency is the fitted concentration of half-maximal effect.

SMILES | Sm TGR inh | FMDV inh | AMA1-RON2 inh | AmpC inh no detg | AmpC inh detg
COc1ccccc1NC(=O)C(=O)NCC(c1ccc2c(c1)OCO2)N1CCN(C)CC1 (centres undefined) | 0% | -10% | x | x | 4%
O=C1CC(N(O)C2CC(=O)N(Cc3ccccc3)C2=O)C(=O)N1Cc1ccccc1 (centres undefined) | u | u | -1% | -18% | -13%
O=C1CC(N2CCN(c3ccc(Cl)cc3)CC2)C(=O)N1c1ccccc1 (centres undefined) | u | 18% | -1% | -16% | 5%
Cc1ccc(-c2[nH]ncc2/C=N/n2c(COc3ccccc3)nc3ccccc3c2=O)cc1 | -1% | -23% | 27% | -9% | -2%
Cc1ccc(C)c(OC2=NS(=O)(=O)c3ccccc32)c1 | -16% | 35µM* | -6% | -16% | -5%
COC(=O)C1CCN(Cc2ccc3c(c2)CN(C(=O)C2CCCN(c4ccccn4)C2)CCO3)CC1 (centres undefined) | x | -15% | x | x | x
NC(=O)C1CN(S(=O)(=O)c2ccc(Cl)cc2F)c2ccccc2O1 (centres undefined) | 40µM* | 5% | -3% | 4% | -9%
CC(C)(C)C1CCc2sc(C(=O)NNC(=O)CCl)cc2C1 (centres undefined) | 11µM* | 11% | 88% | -37% | -5%
O=C(NC1CCCCCC1)C1CCN(C(=O)N2CCOc3ccc(Cl)cc32)CC1 | -3% | -5% | x | x | 2%
COC(=O)c1cc2c(n1S(=O)(=O)c1ccc(C)cc1)C(=O)C(=O)c1[nH]cc(C(=O)OCc3ccccc3)c1-2 | x | 11µM* | -11% | x | x
CCOC(=O)c1[nH]c(C)c(CCC(=O)N2CCN(c3ccc(OC)cc3)CC2)c1C | 0% | 4% | x | x | -6%
CCCS(=O)(=O)c1nc(S(=O)(=O)c2ccc(C)cc2)c(N2CC(C)OC(C)C2)s1 (centres undefined) | 18µM* | 3% | 13% | 100% | 1%
COc1cc(NC(=O)CSc2ncc(S(=O)(=O)c3ccc(Br)cc3)c(=O)[nH]2)cc(OC)c1 | -9% | u | x | x | 22%
COc1ccccc1CN1CCCC(n2cc(C(=O)N3CCCCC3)nn2)C1 (centres undefined) | x | 0% | x | x | x
CC1(C)CC(=O)c2cc(C(=O)NCc3ccco3)c(=O)n(-c3ccc(Cl)cc3)c2C1 | 32µM* | -21% | -14% | 89% | -8%
CC1CCc2nn(CC(=O)NCCN3CCOCC3)cc2C1 (centres undefined) | 4% | -14% | -1% | 11µM* | 0%
